KB-V1 MDR tox: qHTS assay for MDR1-selective chemotherapeutics: Primary screen using the drug-selected MDR subline cells KB-V1. KB-V1 MDR cells viability, CellTiter-Glo, 72 h. 400,000 compounds, 3.4% hits. AID 1347076, 2019. Potency, µM (titrated, usually from 46.1 µM), actives largely listed as cytotoxic; also: % is scaled to controls: 0 for no effect and ±100 for the full control effect; nearly all actives have a fitted effect of over 60% in size
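Luminescent ATP read-out (CellTiter-Glo, 10 min) measures survival of drug-selected KB-V1 MDR cells after 72 h, 37 degrees C compound exposure. Medium: phenol-red-free DMEM, 10% FBS. Values from fitted concentration-response curves.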
HT1080NT lethal: qHTS for induction of synthetic lethality in tumor cells producing 2HG: qHTS for the HT-1080-NT fibrosarcoma cell line; HT-1080-NT fibrosarcoma viability, CellTiter-Glo ATP luminescence, 48 h; Potency, µM (doses to about 46.1 µM), without a hit: top-dose activity, negative = less viability, most hits filed as cytotoxic; 360,000 compounds, 1.6% hits; AID 686970, 2013;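 also: NT is the 2HG producing partner of a matched IDH1 knockdown line; 0% = DMSO-treated cells and -100% = media-only wells without cells; nearly all actives have a fitted effect of over 55% in size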
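Read-out is CellTiter-Glo luminescence after 10 minutes at room temperature, following 48 hours' compound treatment of HT-1080-NT cells (750 cells/well, RPMI, 5% FBS, 37 degrees C).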
HT1080 IDH1KD tx: qHTS for induction of synthetic lethality in tumor cells producing 2HG: qHTS for the HT-1080-IDH1KD cell line; HT-1080 IDH1 knockdown viability, ATP luminescence, 48 h; Potency, µM (doses to about 46.1 µM), for inactives: at the highest dose activity, negative = toxicity, actives largely listed as cytotoxic; 360,000 compounds, 2% hits; AID 686971, 2013;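 also: 0% = DMSO wells and -100% = cell-free medium wells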
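Luminescent ATP read-out (CellTiter-Glo, 10 min at room temperature) after 48 h compound exposure at 37 °C gave viability of IDH1-knockdown HT-1080 cells. Activity was normalised to DMSO and cell-free wells, then fitted as concentration-response curves.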
MCF10A rerep: A quantitative high throughput screen for small molecules that induce DNA re-replication in MCF 10a normal breast cells. MCF 10A DNA re-replication, Hoechst nuclear intensity, 48 h. Potency, µM (doses to about 46.1 µM), for the others: at the highest dose activity, positive = re-replication, actives largely listed as activators. 350,000 compounds, 2.9% hits. AID 624296, 2012; also: % of control where 0% means no effect; nearly all actives have a fitted effect of over 50% in size
KB-3-1 cytotox: qHTS assay for MDR1-selective chemotherapeutics: Primary screen using the parental adenocarcinoma cell KB-3-1; KB-3-1 viability, CellTiter-Glo ATP luminescence, 72 h; Potency, µM (series often up to 46.1 µM), hits mostly cytotoxic; 400,000 compounds, 1.4% hits; AID 1347075, 2019; also: % is scaled to controls: 0 for no effect and ±100 for the full control effect; nearly all actives have a fitted effect of over 60% in size
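Luminescent ATP read-out (CellTiter-Glo) measures survival of drug-naive KB-3-1 cells after 72 h compound exposure at 37 °C. Titration series was screened from lowest to highest concentration, with DMSO vehicle plates as background controls.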
SW480 rerep: A quantitative high throughput screen for small molecules that induce DNA re-replication in SW480 colon adenocarcinoma cells; SW480 DNA re-replication, Hoechst DNA content imaging, 48 h; Potency, µM (titrated, usually from 46.1 µM), inactives show at the highest dose re-replication activation, most hits filed as activators; 340,000 compounds, 1.8% hits; also: % of control where 0% means no effect; nearly all actives have a fitted effect of over 55% in size
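Image-based read-out: total Hoechst fluorescence of nuclei (405 nm excitation, 500-530 nm emission), with hits raising the fraction of high-intensity nuclei. SW480 colon cells incubated 48 hr with compounds at 37 C.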
Active calls of the source: *; i = inactive; ? = inconclusive; nt = no result shown; [ ] = dose if it differs, or a comment. An excerpt weighted towards active compounds, which were near 8% of everything screened. Calls follow the shape of the dose curve; as a rule, active = well fitted curve in the direction sought with a large enough effect; inconclusive = small, poorly fitted or top-dose-only effect, or another doubt; inactive = no such curve, though single readings can be large; an effect the other way counts as inactive or inconclusive. Potency is read from the fitted curve at half-maximal effect.

SMILES | KB-V1 MDR tox | HT1080NT lethal | HT1080 IDH1KD tx | MCF10A rerep | KB-3-1 cytotox | SW480 rerep
CCOc1cc(/C=N/NC(=O)c2cc(-c3cccc(OC)c3)nc3ccccc23)ccc1O | ? | -24% | ? | 9% | ? | ?
Cc1ccc(CN=Cc2[nH]c3ccc(Br)c(Cl)c3c2O)cc1 | i | -24% | 18µM* | 4% | i | -9%
N#Cc1c(-c2ccc3c(c2)OCO3)ccn2nc(-c3cccc(C(F)(F)F)c3)nc12 | i | ? | ? | ? | i | ?
CCCCn1c(N)c(N(Cc2ccccc2OC)C(=O)CCC(C)C)c(=O)[nH]c1=O | i | -12% | -1% | 6% | i | -3%
C/C(=N\NC(=S)Nc1cccc(C)c1)c1cc2ccccc2o1 | i | -26% | -20% | 14µM* | i | 13%
Brc1ccc2ncc3ccccc3c2c1 | i | 10% | 3% | 3% | i | 7%
N#Cc1nc(COc2ccccc2F)oc1NCCc1ccccc1 | i | -18% | -16% | 23µM* | i | 5%
CC(NC(=O)CSc1nc(C2CC2)n(-c2ccccc2)n1)c1ccco1 (stereo not given) | 13µM* | 0% | 3% | 6% | i | -3%
COC(=O)c1cc(=O)n(Cc2ccco2)c(=Nc2ccc(F)c(Cl)c2)s1 | ? | ? | ? | 7.3µM* | 18µM* | ?
CCOc1ccc(NC(=O)c2cnccn2)cc1 | i | -3% | -14% | -2% | ? | -1%
Cn1c(CN2CCOCC2)nc2cc(NC(=O)c3ccc(F)cc3)ccc21 | 16µM* | -10% | 0% | 12% | i | -27%
COc1cccc(C(=O)Nc2c(F)c(F)c(F)c(F)c2F)c1 | ? | -1% | 4% | -1% | i | 0%
CC(=O)c1ccc(N2CCN(S(=O)(=O)c3ccc4c(c3)C(Cl)(Cl)C(=O)N4)CC2)cc1 | i | nt | nt | nt | i | nt
CC(C)N(C(=O)[C@H]1C[C@H](CC(=O)NCCC2=CCCCC2)C(=O)N2CCc3c([nH]c4cc(-c5ccco5)ccc34)[C@]12C)C(C)C | ? | -27% | ? | 27% | 23µM* | 9%
O=c1[nH]c(CSc2ccccn2)nc2c1cnn2-c1ccccc1 | 21µM* | 0% | 1% | -1% | i | -4%
CCOC(=O)c1cc2c(c(-c3cccc(C#Cc4ccc(OC)c(OC)c4)c3)n1)[C@@H](CCO)N(S(=O)C(C)(C)C)C2 (stereo not given in full) | i | -20% | -12% | nt | i | nt
O=C1NC(Cc2ccccc2)c2nc3ccccc3c(=O)n2-c2cc3ccccc3cc21 (stereo not given) | ? | ? | 9.2µM* | nt | 13µM* | nt
CSc1ncnc2c1ccn2CC(=O)Nc1ccc(C)c(C)c1 | i | 4% | 4% | 38% | i | -9%
Cc1ccc(C(=O)NCCNc2nc3cc(C)c(C)cc3cc2C)cc1 | ? | -9% | -21% | 8.2µM* | ? | 8.2µM*
Cc1ccc(-n2ncc3c(N4CCCCC4)ncnc32)cc1Cl | ? | nt | nt | nt | i | nt
COc1ccc(-c2ccc3ccccc3n2)cc1 | i | -14% | -11% | -5% | i | -9%
CN(C)c1ncc(S(=O)(=O)c2ccccc2)c(-c2ccc(Cl)cc2Cl)n1 | 15µM* | 4% | -2% | ? | i | -7%
c1ccc(-c2ccc(OCCCNC3CCCC3)cc2)cc1 | i | 15µM* | 18µM* | 6.5µM* | ? | ?
O=C(NCCc1ccccc1)c1cc([N+](=O)[O-])ccc1N1CCOCC1 | i | -10% | -2% | 1% | i | 4%
Cc1nc(NC(=O)c2cccs2)ccc1Br | ? | -1% | -5% | ? | i | 39%
SMILES | KB-V1 MDR tox | HT1080NT lethal | HT1080 IDH1KD tx | MCF10A rerep | KB-3-1 cytotox | SW480 rerep
CN(C)CCCN(Cc1cc2cc3c(cc2[nH]c1=O)OCO3)C(=S)Nc1cccc(Cl)c1 | i | 15µM* | -22% | 16µM* | i | ?
Cc1cc(CNC(=O)c2cccc(OC3CCN(S(=O)(=O)N(C)C)CC3)c2)on1 | i | -18% | -13% | 4% | i | 20%
O=S(=O)(NCC(Nc1ccccc1)c1ccccc1)c1ccc(Cl)cc1 (stereo not given) | 21µM* | -16% | -11% | ? | i | ?
N/C(=N\OC(=O)c1ccc(Cl)c(Cl)c1)c1ccccn1 | i | 13% | ? | 6% | i | 2%
Cc1cccc(NC(=S)Nc2cccc(C(F)(F)F)c2)n1 | ? | -3% | -7% | 8% | ? | -2%
CC[C@@H](C)[C@H](NC(=O)OCc1ccccc1)c1nnc([C@@H](NC(=O)OCc2ccccc2)[C@@H](C)CC)o1 | i | -3% | -5% | -20% | i | 2%
Cc1ccccc1OCc1nc2ccc(S(=O)(=O)N3CCOCC3)cc2[nH]1 | 21µM* | -9% | 2% | 5% | i | 0%
COc1ccc(N=Nc2c(C)[nH][nH]c2=O)cc1 | 23µM* | -3% | -10% | 0% | ? | 0%
COc1cc(O)c(C(CC(=O)N2CCOCC2)c2ccc(OC)c(OC)c2)c(OC)c1 (stereo not given) | i | nt | nt | nt | i | nt
CCN(CC)S(=O)(=O)c1ccc(-c2nnc(SC)o2)cc1 | 15µM* | 15% | 5% | 3% | i | 1%
CN(C)C(=O)COC(=O)c1cccnc1Nc1ccccc1F | 16µM* | 9% | 11% | 15% | i | -3%
COc1ccc2c(c1)c1c(c(=O)n(-c3ccc(F)c(Cl)c3)c(=O)n1CC(=O)N1CCCC1)n2C | i | nt | nt | nt | i | nt
O=C(Nc1ccccc1C(=O)N1CCCC1)c1cccc(S(=O)(=O)N2CCCCCC2)c1 | i | 3% | 3% | 15% | i | -1%[9.22 µM]
Cc1cc2nc(/C=C/c3nc4cc(C)c(C)cc4[nH]3)[nH]c2cc1C | i | -4% | -9% | ? | i | 23µM*
Clc1nc(-c2cccnc2)nc2scc(-c3ccccc3)c12 | i | -4% | -3% | 16µM* | i | 12µM*
COc1ccc(S(=O)(=O)N(C)C)cc1NCC(=O)Nc1ccc(Br)c(C)c1 | 7.3µM* | -29% | -29% | 3% | i | 3%

Source: PubChem (National Center for Advancing Translational Sciences (NCATS))
